Here are results for 19 molecules from PubChem BioAssay (EPA / NIEHS).

What all share (details): mRNA level, 48 h; actives raise or lower the signal
Read-out in experiment [1]: solute carrier (SLCO1B1), SLCO1B1 (gene 10599)
Description: LTEA_HepaRG_SLCO1B1: Life Technologies and Expression Analysis (LTEA) Assay for solute carrier (SLCO1B1) using HepaRG (AID 2283530). A digest of the protocol: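 SLCO1B1 transcript levels were quantified by TaqMan qRT-PCR using three housekeeping genes for normalization. This followed 48 h chemical exposure (100 uM top, half-log, 8 points, 0.5% DMSO) of HepaRG liver cells, with gain or loss fitted relative to DMSO.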

Read-out in experiment [2]: sulfotransferase 2A1 (SULT2A1), SULT2A1 (gene 6822)
Put plainly: LTEA_HepaRG_SULT2A1: Life Technologies and Expression Analysis (LTEA) Assay for sulfotransferase 2A1 (SULT2A1) using HepaRG (AID 2283531). A digest of the protocol: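 Expression change of SULT2A1, by qRT-PCR with three housekeeping-gene normalization, was scored bidirectionally versus DMSO. Cells: differentiated HepaRG, dosed in duplicate for 48 h across 8 points, highest 100 µM, half-log dilution, 0.5% DMSO.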

Read-out in experiment [3]: Transforming Growth Factor (TGFA), TGFA (gene 7039)
Put plainly: LTEA_HepaRG_TGFA: Life Technologies and Expression Analysis (LTEA) Assay for Transforming Growth Factor (TGFA) using HepaRG (AID 2283532). The gist of the method: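 HepaRG (human liver line), 48 h exposure, 8 conc. half-log down from 100 uM, 0.5% DMSO vehicle, duplicates; serum-free induction medium. TGFA mRNA by TaqMan qRT-PCR, ACTB/GAPDH/POLR2A normalization; gain/loss fit vs DMSO.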

Read-out in experiment [4]: Transforming Growth Factor (TGFB1), TGFB1 (gene 7040)
Put plainly: LTEA_HepaRG_TGFB1: Life Technologies and Expression Analysis (LTEA) Assay for Transforming Growth Factor (TGFB1) Transporter using HepaRG (AID 2283533). A digest of the protocol:
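TGFB1 transcript measured by qRT-PCR with normalisation to three housekeeping genes (ACTB, GAPDH, POLR2A); human HepaRG line treated in duplicate for 48 hr with an 8-point series topping at 100 uM, 0.5% DMSO vehicle, bidirectionally fitted.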

Read-out in a further experiment: TIMP1, TIMP1 (gene 7076)
Put plainly: LTEA_HepaRG_TIMP1: Life Technologies and Expression Analysis (LTEA) Assay for TIMP1 using HepaRG (AID 2283534).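 Note: TaqMan qRT-PCR signal normalized to ACTB GAPDH and POLR2A housekeeping genes.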 A digest of the protocol: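 Bidirectional change in TIMP1 transcript versus 0.5% DMSO, measured by TaqMan qRT-PCR with three housekeeping genes for normalization. HepaRG human liver cells dosed 48 h in duplicate, top concentration 100 uM with half-log dilutions.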

Read-out in experiment [5]: Tumor necrosis factor receptor 1 (TNFRSF1A), TNFRSF1A (gene 7132)
Put plainly: LTEA_HepaRG_TNFRSF1A: Life Technologies and Expression Analysis (LTEA) Assay for Tumor necrosis factor receptor 1 (TNFRSF1A) using HepaRG (AID 2283535). The gist of the method:
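mRNA measured by qRT-PCR (TaqMan, Fluidigm arrays) against ACTB/GAPDH/POLR2A housekeepers after 48 h chemical exposure of HepaRG cells. Top concentration 100 uM, half-log 8-point series, duplicates; vehicle 0.5% DMSO, both fit directions.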

Read-out in experiment [6]: Thyroid Hormone Responsive (THRSP), THRSP (gene 7069)
Put plainly: LTEA_HepaRG_THRSP: Life Technologies and Expression Analysis (LTEA) Assay for Thyroid Hormone Responsive (THRSP) using HepaRG (AID 2283536). The gist of the method: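 mRNA induction or loss relative to 0.5% DMSO vehicle was fitted bidirectionally across an eight-point curve whose highest exposure was 100 uM. Human HepaRG liver cells received chemicals in duplicate over 48 h before RNA extraction.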

Read-out in experiment [7]: UDP glucuronosyltransferase (UGT1A1), UGT1A1 (gene 54658)
Put plainly: LTEA_HepaRG_UGT1A1: Life Technologies and Expression Analysis (LTEA) Assay for UDP glucuronosyltransferase (UGT1A1) using HepaRG (AID 2283538). The gist of the method: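 Readout is UGT1A1 transcript level by qRT-PCR, normalized to three housekeeping genes, after 48 h chemical treatment of HepaRG cells. Concentrations ran from 100 uM down in half-log steps with 0.5% DMSO, and gain or loss relative to DMSO was fitted.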

Read-out in experiment [8]: UDP glucuronosyltransferase (UGT1A6), UGT1A6 (gene 54578)
Description: LTEA_HepaRG_UGT1A6: Life Technologies and Expression Analysis (LTEA) Assay for UDP glucuronosyltransferase (UGT1A6) using HepaRG (AID 2283539). The gist of the method: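 Expression was quantified by TaqMan qRT-PCR on Fluidigm arrays with ACTB/GAPDH/POLR2A normalization and bidirectional fitting against 0.5% DMSO. HepaRG cells (~100,000/well) were treated in duplicate for 48 h at eight half-log concentrations up to 100 uM in serum-free induction medium.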

Each structure is given as a SMILES string. The source made the active and inactive calls. Rule for the calls: active = hit-call score of the fitted dose curve at least 0.9, where 1 is the maximum; inactive = score below 0.9.

For the molecule `CCNP(=S)(OC)O/C(C)=C/C(=O)OC(C)C` (stereo unspecified), the outcome was “inactive” in [1]; “inactive” in experiment [2]; “inactive” in experiment [3]; “inactive” in experiment [4]; “inactive” in the experiment with TIMP1, TIMP1 (gene 7076); “inactive” in experiment [5]. Also, the result in [8] was inactive. Also, the AC50 (commonly the concentration at which the activity in the assay is half-maximal) is 32.6 µM (active) in experiment [6] and 9.32 µM (active) in experiment [7].
With `COc1cc(Cl)c(OC)cc1Cl`, the outcome was “inactive” in [1]; “inactive” in [2]; “inactive” in [3]; “inactive” in experiment [4]; “inactive” with TIMP1, TIMP1 (gene 7076); “inactive” in experiment [5]. For the same molecule, the call in experiment [6] and in experiment [8] was inactive. In experiment [7], the AC50 was 2.69 µM (active).
For `CCOC(=O)C(C)OC(=O)c1cc(Oc2ccc(C(F)(F)F)cc2Cl)ccc1[N+](=O)[O-]` (stereo unspecified), the outcome is “inactive” in experiment [1]; “inactive” in [2]; “inactive” in experiment [3]; “inactive” in experiment [4]; “inactive” with TIMP1, TIMP1 (gene 7076); “inactive” in experiment [5]. The call in experiment [8] was inactive. Moreover, the AC50 in [6] was 28.4 µM (active); in [7] it was 8.94 µM (active).
Turning to `O=P(O)(O)CCCl`, the outcome is “inactive” in experiment [1]; “inactive” in [2]; “inactive” in [3]; “inactive” in [4]; “inactive” in the experiment with TIMP1, TIMP1 (gene 7076); “inactive” in experiment [5]. The result in experiment [6], in experiment [7] and in [8] was inactive.
`CC1(C)C(C(=O)OC(C#N)c2cccc(Oc3ccccc3)c2)C1(C)C` (stereo unspecified): the outcome in experiment [1] is “inactive”; in experiment [2] it was “inactive”; in [3] it was “inactive”; in experiment [4], “inactive”; with TIMP1, TIMP1 (gene 7076), “inactive”; in experiment [5], “inactive”. For the same molecule, the molecule was called inactive in experiment [6] and in experiment [8]. Moreover, the AC50 in experiment [7] is 50 µM (active).
For the molecule `CCCCC(C#N)(Cn1cncn1)c1ccc(Cl)cc1` (stereo unspecified), the outcome in experiment [1] is “inactive”; in experiment [2], “inactive”; in [3], “inactive”; with TIMP1, TIMP1 (gene 7076), “inactive”; in [5] it was “inactive”; in [8], “inactive”. For the same molecule, the half-maximal activity concentration (AC50) in experiment [4] is 50 µM (active); in experiment [6] it was 25 µM (active); in experiment [7], 12.2 µM (active).
Turning to `COC(=O)N(C(=O)N1CO[C@@]2(C(=O)OC)Cc3cc(Cl)ccc3C2=N1)c1ccc(OC(F)(F)F)cc1`, the AC50 in [1] was 59 µM (active); in experiment [2], 65 µM (active); in experiment [6] it was 40 µM (active); in experiment [7], 10 µM (active). The outcome was “inactive” in [3]; “inactive” in [4]; “inactive” with TIMP1, TIMP1 (gene 7076); “inactive” in experiment [5]; “inactive” in experiment [8].
Consider `CC(C)Oc1cccc(NC(=O)c2ccccc2C(F)(F)F)c1`, for which the outcome in experiment [1] was “inactive”; in [2], “inactive”; in experiment [3], “inactive”; in [4], “inactive”; with TIMP1, TIMP1 (gene 7076) it was “inactive”; in experiment [5] it was “inactive”. In addition, the result in experiment [6] and in experiment [8] was inactive. Besides, the AC50 in experiment [7] was 29.4 µM (active).
As for `CCOc1nc(F)cc2nc(S(=O)(=O)Nc3c(Cl)cccc3Cl)nn12`, the outcome in experiment [1] was “inactive”; in experiment [2] it was “inactive”; in experiment [3], “inactive”; in experiment [4], “inactive”; with TIMP1, TIMP1 (gene 7076), “inactive”; in experiment [5], “inactive”. Also, the call in experiment [6], in experiment [7] and in experiment [8] was inactive.
Regarding `Cc1nc(N(C)C)nc(OC(=O)N(C)C)c1C`, the outcome was “inactive” in experiment [1]; “inactive” in [2]; “inactive” in experiment [3]; “inactive” in [4]; “inactive” with TIMP1, TIMP1 (gene 7076); “inactive” in experiment [5]. The molecule was classed as inactive in experiment [6] and in experiment [8]. Besides, in experiment [7], the AC50 is 13.9 µM (active).
`Cc1cc(C)nc(Nc2ccccc2)n1`: the outcome is “inactive” in experiment [1]; “inactive” in experiment [2]; “inactive” in experiment [3]; “inactive” in experiment [4]; “inactive” in the experiment with TIMP1, TIMP1 (gene 7076); “inactive” in experiment [5]. The result in experiment [6] and in experiment [8] was inactive. In experiment [7], the AC50 is 68.6 µM (active).
With `O=C(O)c1c(Cl)ccc2cc(Cl)cnc12`, the outcome in [1] is “inactive”; in experiment [2], “inactive”; in [3] it was “inactive”; in [4] it was “inactive”; with TIMP1, TIMP1 (gene 7076), “inactive”; in experiment [5], “inactive”. In addition, the call in experiment [6], in experiment [7] and in experiment [8] was inactive.
Regarding `Clc1cccc(C(Cl)(Cl)Cl)n1`, the outcome was “inactive” in experiment [1]; “inactive” in experiment [2]; “inactive” in experiment [3]; “inactive” in [4]; “inactive” with TIMP1, TIMP1 (gene 7076); “inactive” in [5]. The call in [6] and in experiment [8] was inactive. Further, in experiment [7], the AC50 was 50 µM (active).
With `COCc1cnc(C2=NC(C)(C(C)C)C(=O)N2)c(C(=O)O)c1` (stereo unspecified), the outcome is “inactive” in experiment [1]; “inactive” in experiment [2]; “inactive” in experiment [3]; “inactive” in experiment [4]; “inactive” with TIMP1, TIMP1 (gene 7076); “inactive” in experiment [5]. Also, the outcome in experiment [6], in experiment [7] and in [8] was inactive.
Take `COc1cc(OC)nc(NC(=O)NS(=O)(=O)c2ncccc2OCC(F)(F)F)n1`: in experiment [1], the AC50 was 9.92 µM (active). In addition, the outcome in experiment [2] is “inactive”; in experiment [3], “inactive”; in experiment [4], “inactive”; with TIMP1, TIMP1 (gene 7076), “inactive”; in [5], “inactive”; in experiment [6], “inactive”. For the same molecule, the outcome in experiment [7] and in [8] was inactive.
Take `COP(=S)(OC)Oc1ccc([N+](=O)[O-])c(C)c1`: the outcome in experiment [1] is “inactive”; in experiment [2], “inactive”; in experiment [3], “inactive”; in experiment [4] it was “inactive”; in the experiment with TIMP1, TIMP1 (gene 7076), “inactive”; in [5], “inactive”. Besides, the molecule was classed as inactive in experiment [6] and in [8]. Moreover, the AC50 in experiment [7] is 11.5 µM (active).
`COP(=S)(OC)SCn1nnc2ccccc2c1=O`: the outcome in experiment [1] was “inactive”; in experiment [2], “inactive”; in experiment [3], “inactive”; in experiment [4], “inactive”; in the experiment with TIMP1, TIMP1 (gene 7076), “inactive”; in experiment [5], “inactive”. The call in experiment [6] and in experiment [8] was inactive. In experiment [7], the AC50 was 43.2 µM (active).
On to `CC(C)=CC1C(C(=O)OCc2coc(Cc3ccccc3)c2)C1(C)C` (stereo unspecified), for which the outcome in [1] is “inactive”; in experiment [2], “inactive”; in [3] it was “inactive”; in experiment [4], “inactive”; with TIMP1, TIMP1 (gene 7076), “inactive”; in [5] it was “inactive”. In addition, the call in experiment [6] and in experiment [8] was inactive. Also, the AC50 in experiment [7] is 39.4 µM (active).
With `Cc1cnc(C2=NC(C)(C(C)C)C(=O)N2)c(C(=O)O)c1` (stereo unspecified), the outcome in experiment [1] is “inactive”; in experiment [2], “inactive”; in experiment [3] it was “inactive”; in [4], “inactive”; with TIMP1, TIMP1 (gene 7076) it was “inactive”; in [5], “inactive”. Further, the outcome in experiment [6], in experiment [7] and in experiment [8] was inactive.
